Measured values from PubChem BioAssay (EPA / NIEHS).
“And” between values parts separate entries of the source, which are not always exact repeats. Equal entries are not always repeated. More than one record can exist for a structure, and the calls need not agree. The source made the active and inactive calls. Rule for the calls: active = hit-call score of the fitted dose curve at least 0.9, where 1 is the maximum; inactive = score below 0.9.

How the values were obtained:
[1] = ATG_M_32_CIS: Attagene CIS-FACTORIAL HepG2 Assay for M32 Transcription Factor (Internal Marker) (AID 2282949); details: HepG2 Attagene cis-factorial M32 reporter, mRNA; actives raise or lower the signal;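 note: background control marker of the multiplexed CIS panel rather than a real target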
Method in brief: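 Fluorescent capillary electrophoresis peaks of HpaI-digested, FAM-labelled RT-PCR reporter products give the signal. Source: transiently transfected human liver HepG2 cells, 24 h after chemical dosing; bidirectional fitting against DMSO.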

[2] = ATG_M_06_CIS: Attagene CIS-FACTORIAL HepG2 Assay for M06 Transcription Factor (Internal Marker) (AID 2282950); details: HepG2 Attagene CIS-FACTORIAL M06 internal marker reporter; actives raise or lower the signal
Method in brief: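 HepG2 cells transiently transfected with cis-regulated multiple reporter transcription units were exposed to chemical for 24 h; reporter mRNA was quantified by RT-PCR, 6-FAM primer labelling, HpaI digestion and capillary electrophoresis, fitted bidirectionally against DMSO.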

[3] = target: Hypoxia-inducible factor 1-alpha (Homo sapiens) (UniProt Q16665); experiment: ATG_HIF1a_CIS: Attagene CIS-FACTORIAL HepG2 Assay for human Hypoxia Inducible Factor 1 (HIF1A) (AID 2282951); details: HepG2 Attagene cis-factorial HIF1a reporter transcription; actives raise or lower the signal
Method in brief: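 Measures endogenous transcription-factor activity through cis-regulated reporter mRNA in HepG2. Cells dosed 24 h; transcripts quantified by RT-PCR with 6-FAM-labelled products separated by capillary electrophoresis; DMSO serves as negative control.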

[4] = target: Hepatocyte nuclear factor 6 (Homo sapiens) (UniProt Q9UBC0); experiment: ATG_HNF6_CIS: Attagene CIS-FACTORIAL HepG2 Assay for human Hepatocyte Nuclear Factor 6 (HNF6) (AID 2282952); details: HepG2 Attagene cis-factorial HNF6 reporter transcription; actives raise or lower the signal
Method in brief: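 HepG2 cells transiently transfected with cis-element-driven multiple reporter transcription units, dosed 24 h; reporter mRNA quantified by RT-PCR, FAM primer extension, HpaI digestion and capillary electrophoresis; bidirectional fit versus DMSO baseline.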

[5] = target: Heat shock factor protein 1 (Homo sapiens) (UniProt Q00613); experiment: ATG_HSE_CIS: Attagene CIS-FACTORIAL HepG2 Assay for human Heat Shock Transcription Factor 1 (HSE) (AID 2282953); details: HepG2 HSE cis-reporter, Attagene RNA transcription; actives raise or lower the signal
Method in brief: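 HepG2 cells transiently transfected with multiple reporter transcription units under cis-regulatory promoter control, measuring endogenous transcription factor activity. After 24 h chemical exposure, reporter mRNA quantified by RT-PCR, fluorescent labelling, HpaI digestion and capillary electrophoresis; bidirectional fit versus DMSO.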

[6] = ATG_MRE_CIS: Attagene CIS-FACTORIAL HepG2 Assay for human Metal Responsive Element (MRE) (AID 2282954); details: HepG2 MRE cis-reporter transcription, Attagene multiplex; actives raise or lower the signal
Method in brief: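 HepG2 cells transiently transfected with cis-element-driven reporter units; mRNA measured 24 h after dosing. Reporter transcripts quantified by RT-PCR, FAM labelling, HpaI digestion and capillary electrophoresis; bidirectional fit versus DMSO.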

[7] = ATG_PBREM_CIS: Attagene CIS-FACTORIAL HepG2 Assay for human Phenobarbital-responsive Enhancer Module (PBREM) (AID 2282955); details: HepG2 PBREM cis-reporter, Attagene multiplexed transcription; actives raise or lower the signal
Method in brief: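 Fluorescence of labelled reporter cDNA fragments, resolved by capillary electrophoresis, gives mRNA induction in transfected HepG2 cells treated for 24 h; DMSO serves as negative control and baseline.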

[8] = target: Paired box protein Pax-6 (Homo sapiens) (UniProt P26367); experiment: ATG_Pax6_CIS: Attagene CIS-FACTORIAL HepG2 Assay for human Paired Box 6 (PAX6) (AID 2282956); details: HepG2 CIS-FACTORIAL PAX6 reporter transcription, RNA readout; actives raise or lower the signal
Method in brief: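 HepG2 cells transiently transfected with cis-promoter-driven multiplexed reporter units sensing endogenous transcription factor activity; 24 h chemical exposure. Reporter mRNA quantified by RT-PCR, 6-FAM labelling, HpaI digestion and capillary electrophoresis; bidirectional fit versus DMSO baseline.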

[9] = ATG_PXRE_CIS: Attagene CIS-FACTORIAL HepG2 Assay for human Pregnane X Receptor Element (PXRE) (AID 2282957); details: HepG2 Attagene CIS-FACTORIAL PXRE reporter, mRNA; actives raise or lower the signal
Method in brief: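 HepG2 cells transiently transfected with cis-regulated multiple reporter transcription units; endogenous factor activity measured as reporter mRNA 24 h after dosing. RT-PCR, fluorescent primer extension, HpaI digestion, capillary electrophoresis; bidirectional fit versus DMSO baseline.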

[10] = ATG_PPRE_CIS: Attagene CIS-FACTORIAL HepG2 Assay for human Peroxisome Proliferator-activated Response Element (PPRE) (AID 2282958); details: HepG2 PPRE cis-element reporter, Attagene transcription factor profiling; actives raise or lower the signal
Method in brief: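 Cells are first transfected transiently with the multiplexed reporter library, then dosed for 24 h. Total RNA is reverse-transcribed, amplified, fluorescently end-labeled and HpaI-cut before capillary electrophoresis; activity is fitted bidirectionally against DMSO controls.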

[11] = ATG_RORE_CIS: Attagene CIS-FACTORIAL HepG2 Assay for human RAR-related Orphan Receptor Element (RORE) (AID 2282959); details: HepG2 Attagene cis-factorial RORE reporter, mRNA; actives raise or lower the signal
Method in brief: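 Cells were HepG2 carrying transfected cis-regulated reporter constructs, dosed for 24 hours. Total RNA was reverse-transcribed and reporter cDNA amplified, fluorescently labeled and sized by capillary electrophoresis. Activity was fitted bidirectionally relative to DMSO.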

[12] = ATG_Sox_CIS: Attagene CIS-FACTORIAL HepG2 Assay for human SRY-box transcription factor (SOX) (AID 2282960); details: HepG2 Attagene cis-factorial SOX reporter, mRNA; actives raise or lower the signal
Method in brief: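 Transient MRTU transfection of HepG2; 24 h compound incubation; TriZol RNA, oligo(dT) RT, PCR, 6-FAM primer extension, HpaI cut, CE. Bidirectional fit, DMSO = baseline.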

[13] = target: Transcription factor Sp1 (Homo sapiens) (UniProt P08047); experiment: ATG_Sp1_CIS: Attagene CIS-FACTORIAL HepG2 Assay for human Specificity Protein 1 (Sp1) (AID 2282961); details: HepG2 Sp1 cis-reporter transcription, actives raise or lower the signal
Method in brief: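 Endogenous Sp1 activity was gauged in human liver HepG2 cells bearing transfected reporter units under a cis-regulating promoter. After 24 h dosing, reporter mRNA was quantified by RT-PCR with capillary electrophoresis, and activity fitted bidirectionally versus DMSO.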

[14] = ATG_SREBP_CIS: Attagene CIS-FACTORIAL HepG2 Assay for human Sterol Regulatory Element Binding (SREBP) (AID 2282962); details: HepG2 Attagene cis-factorial SREBP reporter, mRNA; actives raise or lower the signal
Method in brief: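 HepG2 cells transiently transfected with multiplexed cis-promoter reporter units sensing endogenous transcription factors; reporter mRNA measured 24 h after dosing by RT-PCR, 6-FAM labeling, HpaI digestion and capillary electrophoresis. Bidirectional fit versus DMSO.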

[15] = target: Signal transducer and activator of transcription 3 (Homo sapiens) (UniProt P40763); experiment: ATG_STAT3_CIS: Attagene CIS-FACTORIAL HepG2 Assay for human Signal Transducer and Activator of Transcription 3 (STAT3) (AID 2282963); details: HepG2, Attagene cis-factorial STAT3 reporter transcription; actives raise or lower the signal
Method in brief: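 HepG2 cells transiently transfected with multiple cis-element-driven reporter units report endogenous transcription factor activity. After 24 h compound exposure, reporter mRNA is measured by RT-PCR, 6-FAM labelling, HpaI digestion and capillary electrophoresis. Fitted bidirectionally versus DMSO.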

[16] = ATG_TA_CIS: Attagene CIS-FACTORIAL HepG2 Assay for human TA Basal Promoter (AID 2282964); details: HepG2 Attagene CIS-factorial TA basal promoter reporter; actives raise or lower the signal
Method in brief: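 HepG2 cells transiently transfected with multiplexed cis-promoter reporter units, dosed 24 h. Reporter mRNA measured by RT-PCR, 6-FAM labelling, HpaI digestion and capillary electrophoresis; bidirectional fit versus DMSO baseline, serving as background control.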

[17] = ATG_TCF_b_cat_CIS: Attagene CIS-FACTORIAL HepG2 Assay for human T-Cell-Factor with beta-catenin (TCF/b-cat) (AID 2282965); details: HepG2 TCF/beta-catenin cis-reporter transcription, actives raise or lower the signal
Method in brief: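 Cells of the HepG2 line carry transiently transfected reporter units whose promoters respond to endogenous factors. Twenty-four hours post-dosing, reporter mRNA induction is measured by fluorescent RT-PCR and capillary electrophoresis, with DMSO as baseline.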

[18] = ATG_TAL_CIS: Attagene CIS-FACTORIAL HepG2 Assay for human TAL Basal Promoter (AID 2282966); details: HepG2 Attagene cis-factorial TAL promoter reporter; actives raise or lower the signal;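 note: background control endpoint measuring basal TAL promoter reporter mRNA not a specific factor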
Method in brief: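 HepG2 cells were transiently transfected with promoter-driven multiplexed reporter units and dosed for 24 h. Reporter mRNA was measured by RT-PCR with capillary electrophoresis fluorescence; bidirectional fits used DMSO as baseline, serving as a background control.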

[19] = ATG_TGFb_CIS: Attagene CIS-FACTORIAL HepG2 Assay for human Transforming Growth Factor (TGF) (AID 2282967); details: HepG2 Attagene CIS TGFb reporter, mRNA transcription; actives raise or lower the signal
Method in brief: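 HepG2 cells transiently transfected with cis-promoter-driven multiplexed reporter units; 24 h compound exposure. Reporter mRNA measured by RT-PCR, 6-FAM labeling, HpaI digestion and capillary electrophoresis; bidirectional fit versus DMSO baseline.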

[20] = ATG_VDRE_CIS: Attagene CIS-FACTORIAL HepG2 Assay for human Vitamin D Receptor Element (VDRE) (AID 2282968); details: HepG2 VDRE cis-reporter transcription, actives raise or lower the signal
Method in brief: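 Transiently transfected HepG2 cells carrying cis-regulated reporter transcription units were exposed for 24 h. Reporter mRNA was measured by RT-PCR with fluorescent labelling and capillary electrophoresis, and fitted in both directions against DMSO.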

Measured: AC50

Chain of Heat shock factor protein 1 (Homo sapiens) (Q00613 whole entry, looked up): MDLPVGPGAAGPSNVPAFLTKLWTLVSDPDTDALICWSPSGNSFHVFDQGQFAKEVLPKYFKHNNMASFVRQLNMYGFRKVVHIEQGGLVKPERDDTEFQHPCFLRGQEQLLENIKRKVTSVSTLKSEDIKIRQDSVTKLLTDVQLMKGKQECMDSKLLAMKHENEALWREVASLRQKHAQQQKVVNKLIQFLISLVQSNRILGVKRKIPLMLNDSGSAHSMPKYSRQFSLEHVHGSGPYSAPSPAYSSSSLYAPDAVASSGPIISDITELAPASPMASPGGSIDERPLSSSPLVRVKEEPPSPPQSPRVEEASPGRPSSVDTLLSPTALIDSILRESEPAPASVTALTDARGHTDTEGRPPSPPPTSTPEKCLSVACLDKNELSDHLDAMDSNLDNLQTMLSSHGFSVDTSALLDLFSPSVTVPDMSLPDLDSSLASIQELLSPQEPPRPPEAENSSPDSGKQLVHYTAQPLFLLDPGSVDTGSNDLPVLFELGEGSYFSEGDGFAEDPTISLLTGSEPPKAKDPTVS
Chain of Signal transducer and activator of transcription 3 (Homo sapiens) (P40763 whole entry, looked up): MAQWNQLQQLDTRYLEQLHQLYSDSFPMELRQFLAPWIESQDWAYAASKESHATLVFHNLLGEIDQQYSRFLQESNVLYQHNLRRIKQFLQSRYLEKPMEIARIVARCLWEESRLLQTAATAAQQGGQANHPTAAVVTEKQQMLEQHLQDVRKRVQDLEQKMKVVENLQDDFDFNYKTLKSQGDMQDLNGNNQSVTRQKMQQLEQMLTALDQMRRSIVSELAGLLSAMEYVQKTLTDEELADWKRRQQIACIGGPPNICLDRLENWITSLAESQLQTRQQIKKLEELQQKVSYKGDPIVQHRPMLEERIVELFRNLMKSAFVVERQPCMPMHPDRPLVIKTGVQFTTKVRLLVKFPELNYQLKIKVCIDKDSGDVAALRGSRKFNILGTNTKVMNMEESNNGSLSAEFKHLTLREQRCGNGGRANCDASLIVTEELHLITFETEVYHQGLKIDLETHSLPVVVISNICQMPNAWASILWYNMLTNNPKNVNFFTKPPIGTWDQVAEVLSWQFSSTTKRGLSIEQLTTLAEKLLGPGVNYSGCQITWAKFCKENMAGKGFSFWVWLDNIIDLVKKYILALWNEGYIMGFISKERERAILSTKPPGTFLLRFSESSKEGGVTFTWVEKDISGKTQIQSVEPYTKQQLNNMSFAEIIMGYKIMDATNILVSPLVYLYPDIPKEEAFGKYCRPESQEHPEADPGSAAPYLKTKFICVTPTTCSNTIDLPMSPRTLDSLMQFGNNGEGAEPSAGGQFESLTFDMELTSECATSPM
Chain of Paired box protein Pax-6 (Homo sapiens) (P26367 whole entry, looked up): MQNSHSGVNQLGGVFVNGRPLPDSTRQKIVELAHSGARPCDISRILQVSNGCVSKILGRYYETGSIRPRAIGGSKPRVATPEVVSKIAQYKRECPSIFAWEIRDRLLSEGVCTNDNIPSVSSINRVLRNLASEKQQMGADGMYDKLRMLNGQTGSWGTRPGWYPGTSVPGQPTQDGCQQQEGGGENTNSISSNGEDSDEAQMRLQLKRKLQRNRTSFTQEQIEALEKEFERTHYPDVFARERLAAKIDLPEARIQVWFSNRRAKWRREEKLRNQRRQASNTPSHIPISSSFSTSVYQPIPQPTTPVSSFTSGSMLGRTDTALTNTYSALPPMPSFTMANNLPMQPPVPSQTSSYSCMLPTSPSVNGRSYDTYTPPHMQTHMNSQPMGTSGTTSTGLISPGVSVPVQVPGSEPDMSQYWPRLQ
Chain of Hypoxia-inducible factor 1-alpha (Homo sapiens) (Q16665 whole entry, looked up): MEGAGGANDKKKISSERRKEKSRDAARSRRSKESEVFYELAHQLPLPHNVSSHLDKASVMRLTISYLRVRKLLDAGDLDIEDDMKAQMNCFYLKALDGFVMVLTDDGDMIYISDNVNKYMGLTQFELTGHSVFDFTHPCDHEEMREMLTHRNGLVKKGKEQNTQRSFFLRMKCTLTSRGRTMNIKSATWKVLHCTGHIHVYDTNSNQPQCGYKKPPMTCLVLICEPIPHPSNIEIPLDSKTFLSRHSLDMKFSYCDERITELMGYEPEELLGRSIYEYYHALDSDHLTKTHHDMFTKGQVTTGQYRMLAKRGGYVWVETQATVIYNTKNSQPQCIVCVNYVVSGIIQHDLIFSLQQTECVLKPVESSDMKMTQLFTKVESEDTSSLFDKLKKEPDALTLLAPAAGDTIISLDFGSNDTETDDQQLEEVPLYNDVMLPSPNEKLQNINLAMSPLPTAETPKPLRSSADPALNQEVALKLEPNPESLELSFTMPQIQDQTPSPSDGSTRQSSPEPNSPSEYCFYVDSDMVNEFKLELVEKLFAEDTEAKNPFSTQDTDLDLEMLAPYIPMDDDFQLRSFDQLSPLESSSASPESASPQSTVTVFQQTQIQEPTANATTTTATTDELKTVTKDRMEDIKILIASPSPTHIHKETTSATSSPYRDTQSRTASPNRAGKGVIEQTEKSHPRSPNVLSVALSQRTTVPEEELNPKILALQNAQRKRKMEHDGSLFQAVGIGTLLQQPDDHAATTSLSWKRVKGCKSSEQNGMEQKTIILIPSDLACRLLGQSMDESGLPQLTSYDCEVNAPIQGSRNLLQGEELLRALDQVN
Chain of Transcription factor Sp1 (Homo sapiens) (P08047 whole entry, looked up): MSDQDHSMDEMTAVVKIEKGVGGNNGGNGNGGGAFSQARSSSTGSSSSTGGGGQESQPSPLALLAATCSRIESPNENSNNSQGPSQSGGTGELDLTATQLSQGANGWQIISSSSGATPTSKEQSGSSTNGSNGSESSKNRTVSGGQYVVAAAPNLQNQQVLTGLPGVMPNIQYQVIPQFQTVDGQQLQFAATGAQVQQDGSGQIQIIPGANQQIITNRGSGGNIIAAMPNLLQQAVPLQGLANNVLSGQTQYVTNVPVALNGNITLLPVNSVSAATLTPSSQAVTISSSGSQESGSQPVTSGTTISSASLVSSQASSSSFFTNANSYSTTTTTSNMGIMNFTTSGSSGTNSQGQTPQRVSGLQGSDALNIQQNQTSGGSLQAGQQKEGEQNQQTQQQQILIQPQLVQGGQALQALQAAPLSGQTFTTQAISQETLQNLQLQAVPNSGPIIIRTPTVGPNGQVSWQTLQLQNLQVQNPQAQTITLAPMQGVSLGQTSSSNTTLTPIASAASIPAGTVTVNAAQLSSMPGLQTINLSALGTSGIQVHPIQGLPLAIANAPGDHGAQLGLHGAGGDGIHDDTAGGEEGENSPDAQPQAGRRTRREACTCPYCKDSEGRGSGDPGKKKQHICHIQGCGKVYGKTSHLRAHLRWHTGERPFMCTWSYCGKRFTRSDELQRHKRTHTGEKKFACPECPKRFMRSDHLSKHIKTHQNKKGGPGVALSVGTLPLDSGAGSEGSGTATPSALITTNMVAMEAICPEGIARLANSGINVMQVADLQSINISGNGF
Chain of Hepatocyte nuclear factor 6 (Homo sapiens) (Q9UBC0 whole entry, looked up): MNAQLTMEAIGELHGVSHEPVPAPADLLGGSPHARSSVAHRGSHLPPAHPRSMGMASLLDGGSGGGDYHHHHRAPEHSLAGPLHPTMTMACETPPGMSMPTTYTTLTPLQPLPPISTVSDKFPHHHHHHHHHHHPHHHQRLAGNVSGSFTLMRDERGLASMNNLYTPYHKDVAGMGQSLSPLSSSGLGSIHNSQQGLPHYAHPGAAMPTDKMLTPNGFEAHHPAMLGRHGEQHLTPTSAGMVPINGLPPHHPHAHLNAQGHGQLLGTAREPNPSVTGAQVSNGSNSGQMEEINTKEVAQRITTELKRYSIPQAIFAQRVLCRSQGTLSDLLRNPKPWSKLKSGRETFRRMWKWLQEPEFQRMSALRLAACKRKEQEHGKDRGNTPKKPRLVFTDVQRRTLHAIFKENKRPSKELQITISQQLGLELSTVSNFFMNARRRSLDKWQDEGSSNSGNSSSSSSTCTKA

O=C(F)C(F)(F)C(F)(F)C(F)(F)C(=O)F
inactive: [1] | [2] | [3] | [4] | [5] | [6] | [7] | [8] | [9] | [10] | [11] | [12] | [13] | [14] | [15] | [16] | [17] | [18] | [19] | [20]

CCCCCCCCCCCC(=O)O
inactive: [1] | [2] | [3] | [4] | [5] | [6] | [8] | [9] | [10] | [13] | [15] | [16] | [17] | [18]
active: [6] 181 µM | [13] 36.7 µM | [14] 52.7 µM and 60 µM

CCCCCCCCCCCC(=O)NCCCN(C)C
active: [3] 18.1 µM | [5] 17.5 µM | [6] 19.8 µM | [8] 19.6 µM | [9] 5.26 µM | [11] 21.3 µM | [14] 8.13 µM | [16] 18.9 µM | [17] 17.5 µM | [20] 18 µM
inactive: [1] | [2] | [4] | [7] | [10] | [12] | [13] | [15] | [18] | [19]

NNC(=O)CCCCC(=O)NN
inactive: [1] | [2] | [3] | [4] | [5] | [6] | [7] | [8] | [9] | [10] | [11] | [12] | [13] | [14] | [15] | [16] | [17] | [19] | [20]
